Source: PubChem
Dicer processing – blocks human Dicer maturation of pre-miR-21; cat-ELCCA pre-miR-21 Dicer processing, chemiluminescence; stronger effect = higher value; Q9UPY3; AID 1347074; actives 6% (n = 47,000); z-score at 25 µM; in the data active = z-score above about 3, passing the limit was not always enough;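 note: plate controls were vehicle for no effect and no enzyme for full effect; higher signal means more uncleaved substrate so more Dicer inhibition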
Starred values were filed as active, the others as inactive; ! = a repeat was not active. This excerpt belongs to a sample that is enriched for hits.

SMILES	Dicer processing
Cc1ccc(C2CC(=O)Nc3nc(N)[nH]c(=O)c32)cc1 (stereo not drawn)	2.48
COCCCNC(=S)N/N=C/c1cccs1	1.32
CCc1ccc(NS(C)(=O)=O)cc1	1.17
Cc1cccc(NS(=O)(=O)c2ccc3c4c(cccc24)C(=O)N3)c1C	-0.37
Cc1ccc(S(=O)(=O)NCCN2CCN(S(=O)(=O)c3ccc(C)c(C)c3C)CC2)c(C)c1C	-0.56
CN(CCc1ccccn1)Cc1cccc(F)c1	3.47*
CCOc1ncnc2c1[nH]c1ccc(F)cc12	2.46
CC(C)S(=O)(=O)c1csc(C(=O)N/N=C/c2ccccc2)c1-n1cccc1	1.23
CCc1nc(N)nc2c1C(=O)CC(C)(C)C2	-2.78
COc1ccc(NC(=O)Nc2nnc(-c3ccncc3)s2)cc1	4.18*
CCc1ccc(C)c(NC(=O)Nc2nnc(C3CC3)s2)c1	0.04
CC(=O)n1c2c(c3ccccc31)OC(N)=C(C#N)C2c1ccc(Cl)cc1 (stereo not drawn)	-0.43
CN1C(=O)C(=Nc2ccc(Cl)cc2)c2ccccc21	1.94
CCOC(=O)Oc1ccc2c(=O)c(-c3ccccc3OC)c(C(F)(F)F)oc2c1	0.22
CCCOc1ccccc1C1C(C(=O)OC(C)C)=C(C)Nc2nnnn21 (stereo not drawn)	-0.05
O=C(O)CSc1nc2c(c(C(F)(F)F)n1)CCc1ccccc1-2	1.83
O=c1sn(-c2ccccc2C(F)(F)F)c(=O)n1CC1CC1	-1.46
O=C(NCc1ccc(F)cc1)c1nc2c(nnn2CC2CCCO2)c(=O)[nH]1 (stereo not drawn)	3.1*
O=C1CSC(c2cccnc2)N1c1ccc(C2CCCCC2)cc1 (stereo not drawn)	-0.36
CCOC(=O)c1nc(-c2ccccc2)sc1C(=O)/C=C/N(C)C	-0.73
O=c1c(=O)n2c(nn1CN1CCCCC1)sc1ccccc12	4.14*
Cc1cc(C)c(S(=O)(=O)N(C(=O)c2ccncc2)c2ccc3oc(=O)sc3c2)cc1C	4.98*
Cc1ccc(C2C(C#N)=C3N=C(N)c4ccccc4N3C3=C2C(=O)CCC3)cc1 (stereo not drawn)	2.55
Cc1nc(Nc2ncc3c(n2)CC(c2ccccc2)CC3=O)nc2ccccc12 (stereo not drawn)	1.26
O=C1CS/C(=N\N=C\c2ccccc2O)N1c1cccc(F)c1	2.04
SMILES	Dicer processing
C=C1SC(Nc2ccc(C)cc2C)=NC1(CC)CC	-1.88
CSC(=N\N=C(/C)c1ccc(Br)cc1)/N=C/N(C)C	-0.57
Cc1ccc2oc(-c3ccccc3)c(O)c(=O)c2c1	1.83
O=C(Nc1ccccc1)ONC=NC1=C(c2ccccc2)C(=O)c2ccccc21	-0.99
CCCCN1Cc2c(n(CC(N)=O)c3cc(-c4ccccc4)nn3c2=O)C1=O	-0.98
COc1ccc(-c2noc(COc3ccc(Cl)cc3)n2)cc1	2.83
N#Cc1cccc(CSC2=NCN(C3CC3)CN2)c1	-2.06
NC(=O)CSc1nncc2ccccc12	2.03
CC(O)c1nc2ccc(-c3ccc4nc(C(C)O)[nH]c4c3)cc2[nH]1 (stereo not drawn)	-0.79
COc1nc(C)ccc1-c1noc(-c2ccccc2)n1	0.68
NNC(=O)c1oc2nc(-c3ccc(Cl)cc3)cc(-c3ccccc3)c2c1N	-2.89
Cc1ccc(OC(C)c2nc(-c3ccc(-n4cccc4)cc3)no2)cc1C (stereo not drawn)	-1.2
OC1(c2ccc(F)cc2)Cc2ccccc2C2=NCCN21 (stereo not drawn)	5.64*
Cc1ccc2cccc(Oc3nc(C)nc4sc5c(c34)CCC5)c2n1	0.03
CC1CCCCC1N1CN=C(Nc2nc3ccccc3s2)NC1 (stereo not drawn)	3.77*
CC1(C)CC(=O)C2=C(C1)Nc1ccccc1NC2c1ccccc1F (stereo not drawn)	-0.61
O=[N+]([O-])c1ccsc1Oc1ccc(Cl)cc1Cl	4.2*
Cn1c(=O)n(CC(=O)O)c(=O)c2c1nc1n2CCCN1c1ccc(F)cc1	0.5
CCOC(=O)c1c(C)oc2ccc(OCC(N)=O)cc12	2.99
Cc1cccc(Nc2ccc(Cl)cc2[N+](=O)[O-])c1	0.1
CC(C)(C)c1ccc(C(=O)/C=c2/[nH]c(=O)/c(=C/c3ccccc3)s2)cc1	1.26
O=C1c2ccccc2C(=O)c2c(F)ccc(F)c21	-0.13
N#Cc1c(-c2ccccc2)c(-c2ccccc2)nn(CC(=O)N/N=C/c2cccs2)c1=O	-0.43
O=C(Nc1ccc(Cl)cn1)c1sc2ccccc2c1Cl	0.91
Cc1cccc(OCc2nn3c(Cc4ccccc4)nnc3s2)c1	1
SMILES	Dicer processing
CC(C)(C)c1ccc(N2C(=O)CC(c3ccccc3)C2=O)cc1 (stereo not drawn)	5.32*
CSC1=N/C(=C\c2ccc([N+](=O)[O-])s2)C(=O)N1CCOc1ccc(Cl)cc1	-0.23
Cc1ccc(Cn2c(NCc3ccco3)nc3c2c(=O)n(C)c(=O)n3C)cc1	0.5
C=Cc1ccc(COc2cc3c(C(=O)OCCOC)c(C)oc3cc2Br)cc1	0.45
Cc1cc(=O)oc2cc(NS(=O)(=O)c3ccccc3)ccc12	1.36
COc1ccc(/C=C/c2ccc(OC)cc2)cc1	3.15*
COc1ccc(CN2CN=C(Nc3nc(C)c4cc(C)c(C)cc4n3)NC2)cc1	1.99
N/C(=N\NC(=S)Nc1ccccc1C(F)(F)F)c1ccccn1	4.28*
O=C(CC1Sc2ccccc2NC1=O)Nc1ccc(Cl)cc1 (stereo not drawn)	-0.08
COc1ccc(OCc2nnc(NC(=O)Nc3ccccc3F)s2)cc1	2.06
Cc1cc(C(=O)N/N=C/C(C)(C)C)nn1-c1c(Cl)cc(Cl)cc1Cl	1.19
CCOc1ccc(S(=O)(=O)N2CCSC2c2ccc(OC)c(OC)c2)cc1 (stereo not drawn)	3.3*
CCSCCOC(=O)C1=C(C)NC2=C(C(=O)CC(C)(C)C2)C1c1ccsc1 (stereo not drawn)	10.5
COC(=O)c1ccc(C2C(C(=O)OCc3ccccc3)=C(C)NC3=C2C(=O)CC(C)(C)C3)cc1 (stereo not drawn)	1.05
NC(N)=N/C(N)=N/c1nc(-c2ccc(Cl)cc2)cs1	-3.27
COc1ccc(-c2nc(C#N)c(NCc3ccco3)o2)cc1	-1.14
Cc1ccc(Oc2ncccc2NC(=O)CN2CCN(c3ccc([N+](=O)[O-])cn3)CC2)c2c1CCC2	0.15
CCN(CC)CCCNC(=O)c1sc2ccccc2c1Cl	-0.79
O=c1ncc(Oc2ccc(Cl)cc2Cl)c[nH]1	0.89
CC(C)S(=O)(=O)c1csc(NC(=O)Nc2cc(Cl)cc(Cl)c2)c1	0.92
COc1cccc(C2C(C#N)=C(N)Oc3n[nH]c(C)c32)c1OC (stereo not drawn)	-4.48
N#Cc1nccnc1N1CCC(C(c2ccccc2)c2ccccc2)CC1	-3.4
COc1ccc(C2=NN3C(C2)c2ccccc2OC3c2cccs2)cc1 (stereo not drawn)	1.52
CC(c1ccccc1)n1c(OC(=O)N(C)C)nnc1SCC(=O)c1ccc2c(c1)OCCO2 (stereo not drawn)	3.63*
Cc1[nH]nc2c1C1=C(C(=O)CC(C)(C)C1)C(c1ccc(N(C)C)cc1)N2 (stereo not drawn)	2.25
SMILES	Dicer processing
CC(C)(C)c1cc(C(=O)Oc2cncc(Cl)c2)cc(C(=O)Oc2cncc(Cl)c2)c1	35.6*
O=C(Nc1cccc(Cl)c1)N1CCc2ccccc2C1	5.96*
COC(=O)C(=C(C)C)c1ccc(N(C)C)cc1	1.03
OC1=C(O)c2nc3cc(F)ccc3nc21	3.12*
Cc1c2c(=O)n(-c3ccccc3)[nH]c2cc(=O)n1Cc1ccc2c(c1)OCO2	-1.98
CCc1c(C)nn2c1n1nc(C)c(CC)c1n1nc(C)c(CC)c21	0.52
COC(=O)C1=C(C)NC2=C(C(=O)c3ccccc32)C1c1ccccc1OCc1ccccc1F (stereo not drawn)	-4.03
